The structures appear in SMILES notation. Measured potencies and affinities stand elsewhere. Activity calls are given as the source filed them.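 How the source made its calls: active means every repeat run showing a signal drop whose fitted half-maximal concentration is at most twice the top tested concentration; inconclusive means repeat runs disagree, or flat partial drop, or poor fit; inactive means the rest.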

This assay in a line: general mammalian cell viability loss – activator set, cherry-pick, cytotoxicity control for miR-122 modulator project, dose response (AID 720690). Particulars: HEK293T viability, CellTiter-Glo luminescence, 48 h; series mostly up to 26 µM.
As to `COC(=O)C[C@@H]1CC[C@@H]2[C@H](COc3ccc(NC(=O)Nc4cccc(F)c4)cc3C(=O)N2C)O1`, the compound was classed as inactive. In the case of `CCNC(=O)C[C@H]1CC[C@@H]2[C@@H](COc3ccc(NC(=O)c4cccc(C(F)(F)F)c4)cc3C(=O)N2C)O1` it was “inactive”; in that of `CN1C(=O)c2cc(NS(=O)(=O)c3cccc(F)c3)ccc2OC[C@H]2O[C@@H](CC(=O)NCCN3CCCCC3)CC[C@H]21`, “inactive”. On to `COC(=O)C[C@H]1CC[C@@H]2[C@@H](COc3ccc(NC(=O)c4ccc(F)c(F)c4)cc3C(=O)N2C)O1`, for which the call was inactive. As for `CC1CCN(CCc2nc3cc(NC(=O)Nc4ccccc4)ccc3n2C)CC1`, the entry is “inactive”.
